# Test results published in PubChem BioAssay (NCATS).
# Where “and” joins values, the source holds several entries; their conditions need not be identical. Identical values can stand only once. Values without a mark were called inactive. Results filed as inconclusive are left out. Calls of active or inactive are those of the source. Unless noted, calls follow the shape of the dose curve; as a rule, active = well fitted curve in either direction with a large enough effect (not every such curve was filed as active); inconclusive = small, poorly fitted or top-dose-only effect, or another doubt; inactive = flat fitted curve, though single readings scatter.
# How the values were obtained:
# [1] = AP1 Signaling Pathway (AID 357); details: ME-180 AP-1-bla reporter, EGF-induced, beta-lactamase ratio, 5 h; also: % is scaled to controls: 0 for no effect and ±100 for the full control effect
# Method in brief: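 AP-1-bla ME-180 cells with beta-lactamase reporter under AP-1 response element, stimulated with EC50 EGF; compounds titrated, 5 hours at 37 degrees Celsius. CCF4 read at 460/530 nm ratio; positive and negative modulators judged by AC50.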
# [2] = biological target: Cytochrome P450 1A2 (Homo sapiens) (UniProt P05177); assay: p450-cyp1a2 (AID 410; calls by dose curve; also: potency is read from the fitted curve at half-maximal effect;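 as to activity change, negative = inhibition: -100% = full effect of reference inhibitor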)
# Sequence of Cytochrome P450 1A2 (Homo sapiens) (P05177 whole entry, looked up): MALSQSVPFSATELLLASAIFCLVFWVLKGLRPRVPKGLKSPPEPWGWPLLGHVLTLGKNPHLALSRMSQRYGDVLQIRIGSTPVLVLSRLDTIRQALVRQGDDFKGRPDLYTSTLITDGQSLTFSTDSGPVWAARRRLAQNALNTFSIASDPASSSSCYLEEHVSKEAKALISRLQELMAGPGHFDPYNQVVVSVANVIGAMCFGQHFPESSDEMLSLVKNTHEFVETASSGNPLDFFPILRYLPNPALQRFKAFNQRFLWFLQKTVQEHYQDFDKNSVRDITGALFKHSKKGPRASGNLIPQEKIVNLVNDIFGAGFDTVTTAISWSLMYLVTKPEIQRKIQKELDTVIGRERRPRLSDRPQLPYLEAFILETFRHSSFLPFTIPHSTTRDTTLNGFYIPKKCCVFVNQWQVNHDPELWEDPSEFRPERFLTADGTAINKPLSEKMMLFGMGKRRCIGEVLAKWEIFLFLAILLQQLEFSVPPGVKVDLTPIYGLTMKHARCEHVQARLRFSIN
# Method in brief: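 20nM CYP1A2, 100uM Luciferin-ME (=Km), 100mM KPO4; cpd 10 min RT; +NADPH regen, 60 min RT; stop/detect 20 min; luminescence. Normalized to furafylline 57 uM = full inhibition.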
# [3] = NFAT Signaling Pathway (AID 444); details: Jurkat NFAT-bla M1, carbachol, beta-lactamase ratio, 5 h;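 also: carbachol stimulus at about its EC50 of 1 µM final; % is scaled to controls: 0 for no effect and ±100 for the full control effect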
# Method in brief: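 Jurkat cells with NFAT-driven β-lactamase reporter and co-expressed M1 receptor, stimulated with carbachol (final 1 uM, ~EC50), compound titration, 5 h at 37 °C. CCF4 loaded 1 h at RT; 460/530 nm ratio gave %activity and AC50.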
# [4] = Stat Signaling Pathway (AID 446); details: ME-180 (cervical carcinoma) SIE beta-lactamase reporter, IL-6 stimulated, 5 h; at 17.2 µM (top of the series) unless noted;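 also: ME-180 cervical cancer cells given 40 pM IL-6 alongside compound; SIE-controlled beta-lactamase reporter measured as 460/530 nm FRET emission ratio; % is scaled to controls: 0 for no effect and ±100 for the full control effect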
# Method in brief: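 FRET read-out (405 nm excitation, 460/530 nm emission) of a beta-lactamase reporter under a STAT-inducible element in ME-180 cervical carcinoma cells. Cells with compound receive 40 pM IL-6 for 5 h. Values are normalised to AC90 stimulation and AC90 JAK-inhibitor controls.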
# [5] = biological target: 3',5'-cyclic-AMP phosphodiesterase 4B (Homo sapiens) (UniProt Q07343); assay: qHTS Assay for Inhibitors of PDE-IV (AID 607; active = well fitted activation curve with a large enough effect in the main read-out, with a control signal flat, not every such curve was filed as active; also: % of control where 0% means no effect)
# Sequence of 3',5'-cyclic-AMP phosphodiesterase 4B (Homo sapiens) (Q07343 whole entry, looked up): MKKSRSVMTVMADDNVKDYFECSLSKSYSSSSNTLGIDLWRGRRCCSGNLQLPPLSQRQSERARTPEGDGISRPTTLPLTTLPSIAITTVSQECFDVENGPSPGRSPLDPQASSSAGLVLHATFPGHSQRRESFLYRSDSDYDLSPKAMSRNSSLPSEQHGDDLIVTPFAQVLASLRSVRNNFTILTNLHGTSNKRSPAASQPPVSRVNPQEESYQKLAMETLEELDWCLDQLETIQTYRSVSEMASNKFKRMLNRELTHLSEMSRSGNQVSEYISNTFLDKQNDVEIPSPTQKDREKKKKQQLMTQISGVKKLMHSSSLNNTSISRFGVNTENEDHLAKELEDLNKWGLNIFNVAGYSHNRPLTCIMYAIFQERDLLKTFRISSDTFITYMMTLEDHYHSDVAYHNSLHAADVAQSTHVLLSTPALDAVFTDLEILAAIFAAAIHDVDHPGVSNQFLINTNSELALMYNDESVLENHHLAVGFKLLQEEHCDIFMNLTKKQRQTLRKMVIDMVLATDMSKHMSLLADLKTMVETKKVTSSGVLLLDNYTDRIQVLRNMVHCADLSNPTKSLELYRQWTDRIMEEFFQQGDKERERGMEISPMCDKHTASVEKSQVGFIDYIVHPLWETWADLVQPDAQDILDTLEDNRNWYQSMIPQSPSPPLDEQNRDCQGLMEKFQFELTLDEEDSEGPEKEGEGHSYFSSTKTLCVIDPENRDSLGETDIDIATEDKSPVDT
# Method in brief: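 Cell-based read-out of cAMP via a modified cyclic nucleotide-gated channel and membrane potential dye (535/590 nm) in HEK293 cells expressing PDE4 endogenously. Compounds tested up to 22.9 uM final; 100 uM RO 20-1724 reference.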
# [6] = Cell Viability - BJ (AID 421; calls by dose curve;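 also: potency is read from the fitted curve at half-maximal effect; cells exposed to compound for 40 hours at 37 °C before readout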); details: BJ fibroblast viability, qHTS
# Method in brief: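 Cytotoxicity as drop in intracellular ATP (CellTiter-Glo, 20 min RT) after 40 hr compound exposure of BJ fibroblasts at 37 °C. Titrations scaled between DMSO and 100 uM tamoxifen, Hill-fitted for AC50.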
# [7] = Cell Viability - Jurkat (AID 426;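 active = dose-dependent loss of cell ATP signal giving a full or clear fitted curve, ranked by lower potency value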; also: potency is read from the fitted curve at half-maximal effect); details: qHTS
# Method in brief: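 Luminescent ATP read-out (CellTiter-Glo, 20 min at room temperature) after 40 hr compound exposure at 37 °C of Jurkat E6-1 cells, 5000/well. Decreased ATP taken as cytotoxicity; AC50 from standard Hill equation.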
# [8] = Cell Viability - HepG2 (AID 433; calls by dose curve;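 also: potency is read from the fitted curve at half-maximal effect; potency for ATP loss meaning cytotoxicity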); details: qHTS
# Method in brief: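 In this qHTS format, a 40 h, 37 °C compound incubation of HepG2 cells in complete medium precedes a 20 min CellTiter-Glo step at room temperature. Tamoxifen and doxorubicin serve as positive controls; Hill-equation fits yield AC50.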
# [9] = Cell Viability - MRC5 (AID 434; calls by dose curve;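 also: potency is read from the fitted curve at half-maximal effect; potency reflects cytotoxicity seen as loss of intracellular ATP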); details: MRC5 lung fibroblast viability, qHTS
# Method in brief: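 ATP luminescence read-out (CellTiter-Glo, 20 min RT) after 40 hr, 37 °C compound exposure of 1500 MRC5 cells/well. Data normalized to DMSO (basal) and 100 uM tamoxifen (100% inhibition); AC50 from standard Hill equation.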
# [10] = Cell Viability - SK-N-SH (AID 435; calls by dose curve; also: potency is read from the fitted curve at half-maximal effect); details: SK-N-SH neuroblastoma cell viability qHTS
# Method in brief: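 Human neuroblastoma line, 40 h exposure at 37 °C, ATP quantified via luciferase luminescence; DMSO and 100 uM tamoxifen define 0 and 100% inhibition for AC50 fitting.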
# [11] = biological target: Glucocorticoid receptor (Homo sapiens) (UniProt P04150); assay: GR-GFP Redistribution (AID 450;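 active = compounds whose dose series gives a full or clear partial fitted curve of increased nuclear translocation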; also: potency is read from the fitted curve at half-maximal effect); details: U2OS GR-GFP nuclear translocation, laser cytometry, 2 h
# Sequence of Glucocorticoid receptor (Homo sapiens) (P04150 whole entry, looked up, the tested form may be a part): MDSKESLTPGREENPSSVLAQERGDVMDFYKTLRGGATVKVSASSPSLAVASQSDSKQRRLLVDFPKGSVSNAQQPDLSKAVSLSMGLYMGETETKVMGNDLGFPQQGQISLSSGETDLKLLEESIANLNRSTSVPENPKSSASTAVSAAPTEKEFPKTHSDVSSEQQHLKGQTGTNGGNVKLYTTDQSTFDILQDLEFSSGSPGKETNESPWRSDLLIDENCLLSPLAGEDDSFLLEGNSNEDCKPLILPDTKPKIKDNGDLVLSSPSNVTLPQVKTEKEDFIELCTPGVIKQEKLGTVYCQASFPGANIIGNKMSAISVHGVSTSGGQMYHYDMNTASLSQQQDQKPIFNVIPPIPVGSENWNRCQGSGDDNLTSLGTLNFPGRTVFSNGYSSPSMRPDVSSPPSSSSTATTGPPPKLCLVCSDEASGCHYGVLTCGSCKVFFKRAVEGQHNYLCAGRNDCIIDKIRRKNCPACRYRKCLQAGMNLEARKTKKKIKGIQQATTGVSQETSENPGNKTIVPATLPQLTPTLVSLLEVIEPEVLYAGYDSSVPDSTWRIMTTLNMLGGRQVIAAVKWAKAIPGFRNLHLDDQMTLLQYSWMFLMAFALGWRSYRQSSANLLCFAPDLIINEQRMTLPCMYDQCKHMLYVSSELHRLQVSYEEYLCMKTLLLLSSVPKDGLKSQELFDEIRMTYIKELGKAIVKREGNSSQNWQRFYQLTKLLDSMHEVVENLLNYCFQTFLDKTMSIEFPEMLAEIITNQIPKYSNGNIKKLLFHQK
# [12] = biological target: Glucocorticoid receptor (Homo sapiens) (UniProt P04150); assay: GR-EFC Redistribution (AID 451; calls by dose curve; also: potency is read from the fitted curve at half-maximal effect); details: CHO-K1 GR-EFC translocation, beta-gal luminescence, 2 h
# Method in brief: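 CHO-K1 cells expressing nuclear EA and GR-ED fragments of b-gal; compounds titrated up to 46 uM final, 2 h at 37 C. GR nuclear translocation read as complemented b-gal luminescence after 1 h RT detection.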
# [13] = Cell Viability - N2a (AID 540; active = well fitted curve in the direction sought with a large enough effect; an effect the other way counts as inactive or inconclusive; also: nearly all actives have a fitted effect of over 45% in size; also: potency is read from the fitted curve at half-maximal effect;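 as to activity change, negative = cytotoxicity: plate controls were DMSO alone for no effect and tamoxifen control for full effect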); details: N2a mouse neuroblastoma cell viability; activity change, negative = cytotoxicity: at 92.2 µM (top of the series)
# Method in brief: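 N2a mouse neuroblastoma, 1500 cells/well, 5 hr settle; compound 40 hr, 37 °C; CellTiter-Glo 20 min RT; luminescence; Hill-fit AC50.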
# [14] = Cell Viability - NIH 3T3 (AID 541; active = well fitted curve in the direction sought with a large enough effect; an effect the other way counts as inactive or inconclusive; also: nearly all actives have a fitted effect of over 25% in size; also: potency is read from the fitted curve at half-maximal effect;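 as to activity change, negative = cytotoxicity: plate controls were DMSO alone for no effect and tamoxifen positive control for full effect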); details: NIH 3T3 cell viability, qHTS; activity change, negative = cytotoxicity: at 92.2 µM (top of the series)
# Method in brief: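 qHTS format; 40 hr compound exposure, 37 °C; CellTiter-Glo luminescence (cellular ATP) read-out after 20 min at RT. Decrease in ATP = cytotoxicity; AC50 from standard Hill fit.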
# [15] = Cell Viability - HUV-EC-C (AID 542; active = well fitted curve in the direction sought with a large enough effect; an effect the other way counts as inactive or inconclusive; also: % is scaled to controls: 0 for no effect and ±100 for the full control effect; nearly all actives have a fitted effect of over 35% in size)
# Method in brief: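 Luminescent ATP read-out (CellTiter-Glo, 20 min room temperature) after 40 hr compound treatment of HUV-EC-C cells at 37 °C. Concentration-response data fitted with the standard Hill equation to give AC50; tamoxifen and doxorubicin served as positive controls.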
# [16] = Cell Viability - H-4-II-E (AID 543; active = well fitted curve in the direction sought with a large enough effect; an effect the other way counts as inactive or inconclusive; also: % is scaled to controls: 0 for no effect and ±100 for the full control effect; nearly all actives have a fitted effect of over 35% in size)
# Method in brief: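 qHTS, rat hepatoma H-4-II-E, 1500 cells/well; 40 hr compound exposure, 37 °C; CellTiter-Glo ATP luminescence after 20 min RT; AC50 by standard Hill fit.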
# [17] = Cell Viability - SH-SY5Y (AID 544; active = well fitted curve in the direction sought with a large enough effect; an effect the other way counts as inactive or inconclusive;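 also: 0% = DMSO alone and -100% = 100 µM tamoxifen; nearly all actives have a fitted effect of over 55% in size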); details: SH-SY5Y neuroblastoma cell viability; viability change, negative = cytotoxic: at 92.2 µM (top of the series)
# Method in brief: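 SH-SY5Y, 1500 cells/well, 5 hr pre-incubation 37 °C; cpd 40 hr 37 °C; CellTiter-Glo 20 min RT; luminescence (ATP) read. qHTS concentration-response, Hill fit → AC50. Tamoxifen, doxorubicin as positive controls.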
# [18] = Cell Viability - Renal Proximal Tubule (AID 545; active = well fitted curve in the direction sought with a large enough effect; an effect the other way counts as inactive or inconclusive;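 also: 0% = DMSO only and -100% = 100 µM tamoxifen; nearly all actives have a fitted effect of over 40% in size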)
# Method in brief: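 In this qHTS format, normal rat kidney-derived proximal tubule cells in complete culture medium receive compound titrations, then sit 40 hours at 37 °C before luciferase-based ATP quantitation; potency is reported as AC50 from concentration-response curves.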
# [19] = Cell Viability - Mesenchymal (AID 546; active = well fitted curve in the direction sought with a large enough effect; an effect the other way counts as inactive or inconclusive;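 also: cells exposed to compound for 40 hours before reading; 0% = DMSO only and -100% = 100 µM tamoxifen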)
# Method in brief: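 Human renal mesenchymal cells (glomerulus-derived), 1000 cells/well, 5 hr 37 °C pre-incubation; compound 40 hr, 37 °C; CellTiter-Glo, 20 min RT; luminescence; AC50 via Hill equation.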
# [20] = at 17.2 µM (top of the series) unless noted
compound,measurement,setting,value
COc1ncnc(NS(=O)(=O)c2ccc(N)cc2)c1OC,"activity change, negative = inhibition",[1]; [20],-3.45%
same,Potency,[2],inactive
same,"activity change, negative = inhibition",[3]; [20],-25.1%
same,"activity, negative = inhibition",[4],-3.42%
same,outcome,[5],inactive
Cc1cc(NS(=O)(=O)c2ccc(N)cc2)no1,"activity change, negative = inhibition",[1]; [20],3.59% and 0.387%
same,Potency,[6],> 92 µM
same,Potency,[7],> 92 µM
same,Potency,[8],> 92 µM
same,Potency,[9],> 92 µM
same,Potency,[10],> 92 µM
same,"activity change, negative = inhibition",[3]; [20],1.34% and -21.2%
same,"activity, negative = inhibition",[4],2% and 5.36%
same,Potency,[11],> 20.6 µM
same,Potency,[12],> 20.6 µM
same,Potency,[13],inactive
same,"activity change, negative = cytotoxicity",[14],-14.5%
same,Potency,[15],inactive
same,Potency,[16],inactive
same,Potency,[17],inactive
same,Potency,[18],inactive
same,Potency,[19],inactive
same,outcome,[5],inactive
CNNCc1ccc(C(=O)NC(C)C)cc1,"activity change, negative = inhibition",[1]; [20],-1.4%
same,Potency,[2],1.58 µM (active)
same,"activity change, negative = inhibition",[3]; [20],-25.9%
same,Potency,[11],> 20.6 µM
same,Potency,[12],> 20.6 µM
same,outcome,[5],inactive
COc1cc(NS(=O)(=O)c2ccc(N)cc2)nc(OC)n1,"activity change, negative = inhibition",[1]; [20],1.62% and 1.87%
same,Potency,[2],inactive
same,"activity change, negative = inhibition",[3]; [20],-19.2%
same,"activity, negative = inhibition",[4],9.03% and -4.46%
same,Potency,[11],> 20.6 µM
same,Potency,[12],> 20.6 µM
same,outcome,[5],inactive
COc1cnc(NS(=O)(=O)c2ccc(N)cc2)nc1,"activity change, negative = inhibition",[1]; [20],-7.19%
same,Potency,[2],inactive
same,"activity change, negative = inhibition",[3]; [20],-4.83%
same,"activity, negative = inhibition",[4],-4.71%
same,Potency,[11],> 20.6 µM
same,Potency,[12],> 20.6 µM
same,outcome,[5],inactive
COC(=O)Nc1nc2ccc(Sc3ccccc3)cc2[nH]1,"activity change, negative = inhibition",[1]; [20],1.3% and 6.61%
same,Potency,[2],0.794 µM (active)
same,"activity change, negative = inhibition",[3]; [20],-6.14%
same,"activity, negative = inhibition",[4],1.46% and -3.37%
same,Potency,[11],> 20.6 µM
same,Potency,[12],> 20.6 µM
same,outcome,[5],inactive
COc1ccc2cc3[n+](cc2c1OC)CCc1cc2c(cc1-3)OCO2,"activity change, negative = inhibition",[1]; [20],10.1%
same,Potency,[2],5.01 µM (active)
same,Potency,[6],> 92 µM
same,Potency,[9],> 92 µM
same,Potency,[10],> 92 µM
same,"activity, negative = inhibition",[4],-1.52%
same,Potency,[11],> 20.6 µM
same,Potency,[12],> 20.6 µM
same,Potency,[13],1.26 µM (active)
same,Potency,[14],1 µM (active)
same,Potency,[15],inactive
same,Potency,[16],inactive
same,Potency,[17],inactive
same,Potency,[18],inactive
same,Potency,[19],inactive
same,outcome,[5],inactive
Cc1noc(NS(=O)(=O)c2ccc(N)cc2)c1C,"activity change, negative = inhibition",[1]; [20],3.21% and 4.22%
same,Potency,[2],inactive
same,Potency,[6],> 92 µM
same,Potency,[7],> 92 µM
same,Potency,[8],> 92 µM
same,Potency,[9],> 92 µM
same,Potency,[10],> 92 µM
same,"activity change, negative = inhibition",[3]; [20],-7.16% and 11.7%
same,"activity, negative = inhibition",[4],7.81% and 5.09%
same,Potency,[13],inactive
same,"activity change, negative = cytotoxicity",[14],-8.82%
same,Potency,[15],inactive
same,Potency,[16],inactive
same,Potency,[17],inactive
same,Potency,[18],inactive
same,Potency,[19],inactive
same,outcome,[5],inactive
N[C@@H](Cc1ccc(O)c(O)c1)C(=O)O,"activity change, negative = inhibition",[1]; at 17.2 µM (top of the series),-2.87%
same,"activity change, negative = inhibition",[1]; at 38 µM (top of the series),-2.2%
same,Potency,[2],inactive
same,"activity change, negative = inhibition",[3]; at 17.2 µM (top of the series),1.41%
same,"activity change, negative = inhibition",[3]; at 38 µM (top of the series),18.2%
same,"activity, negative = inhibition",[4],4.83%
same,Potency,[11],> 46 µM and > 20.6 µM
same,Potency,[12],> 46 µM and > 20.6 µM
same,outcome,[5],inactive
CCc1cc(C(N)=S)ccn1,"activity change, negative = inhibition",[1]; [20],-4.73%
same,Potency,[6],> 92 µM
same,Potency,[7],> 92 µM
same,Potency,[8],> 92 µM
same,Potency,[9],> 92 µM
same,Potency,[10],> 92 µM
same,"activity change, negative = inhibition",[3]; [20],5.86%
same,"activity, negative = inhibition",[4],-6.82%
same,Potency,[11],> 20.6 µM
same,Potency,[12],> 20.6 µM
same,Potency,[13],inactive
same,"activity change, negative = cytotoxicity",[14],-7.33%
same,Potency,[15],inactive
same,Potency,[16],inactive
same,Potency,[17],inactive
same,Potency,[18],inactive
same,Potency,[19],inactive
same,outcome,[5],inactive
